Source: PubChem BioAssay (Broad Institute)
PAX8 reporter: inhibitors of PAX8 transcriptional activity in RMG-I cells. RMG-I TPO-luciferase reporter, SteadyGlo, 24 h. inhibition, % at 12.6 µM. 360,000 compounds, 1.2% hits. AID 652154;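 active = mean replicate inhibition at least 60% with every replicate also reaching 60%; inconclusive = only one of the two criteria is met; inactive = mean below 60% and not all replicates reaching 60%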;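 note: luciferase light reporting Pax8 driven TPO promoter activity; plate controls were median of neutral control wells for no effect and mitoxantrone controls for full effect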
SIRT5 inh: inhibitors of human sirtuin-5 desuccinylase. Purified SirT5, succinyl-peptide AMC, trypsin-coupled fluorescence. inhibition, % at 15 µM. Q9NXA8. 330,000 compounds, 1.1% hits; in the data active = inhibition above about 15%; inconclusive = no clear call, values can overlap the other calls
Target sequence (Q9NXA8 whole entry, looked up): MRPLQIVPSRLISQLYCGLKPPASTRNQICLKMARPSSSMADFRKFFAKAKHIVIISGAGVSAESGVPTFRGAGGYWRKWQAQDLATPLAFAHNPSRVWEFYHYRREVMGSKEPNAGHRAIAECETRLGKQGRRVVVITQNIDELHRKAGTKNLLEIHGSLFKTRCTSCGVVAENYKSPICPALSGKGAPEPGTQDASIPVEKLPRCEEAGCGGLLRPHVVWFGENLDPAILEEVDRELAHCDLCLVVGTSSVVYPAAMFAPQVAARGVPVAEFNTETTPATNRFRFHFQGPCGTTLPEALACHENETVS
rRNA inh HTS: selective bacterial rRNA inhibition in E. coli | E. coli WT GFP vs humanized-ribosome RFP mutants, fluorescence, 24 h; active compounds read low; DMSO median 0, no signal -100 | GFP signal change (wild-type ribosome), % (concentration not given with the values) | 350,000 compounds, 1.6% hits;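 active = significant combined selectivity score with lowered wild-type GFP, culture density cut under 30%, mutant RFP and density less affected; inactive = any of these conditions unmet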
EWS-Fli block: EWS/Fli transcriptional activity inhibition; A673 NR0B1-luciferase reporter, viability-normalised; inhibition, % at 12.6 µM; 350,000 compounds, 0.67% hits; AID 651661;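 active = mean inhibition of at least 50% after viability correction, with every replicate also passing that limit; inconclusive = mean reaches 50% but only one of two replicates passes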;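 note: firefly luciferase signal divided by Alamar Blue viability fluorescence both relative to DMSO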
LGR2 antag: blocks bursicon-induced cAMP signaling via Drosophila LGR2 | HEK293 LGR2, CRE-luciferase, bursicon-stimulated, 4 h | 380,000 compounds, 0.35% hits | inhibition, % at 9.99 µM | AID 720647;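 active = drop in luminescence signal, shown as inhibition above about 50% in the replicate tests, limit read from the data, passing the limit was not always enough; inconclusive = probably only some replicates passing the limit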;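 note: agonist challenge used bursicon conditioned medium at about half maximal strength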
PGC1a acetyl inh: lowers PGC1a acetylation signal in U2OS cells. AlphaScreen anti-acetyl-lysine; with virally co-expressed GCN5 acetyltransferase. inhibition, % at 15.6 µM. 350,000 compounds, 0.17% hits. AID 651687;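 active = every replicate shows inhibition of at least 40%; inconclusive = mean inhibition at least 40% but some replicate below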;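 note: 0% = neutral control wells and 100% = positive control wells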
AID977621: wild-type E. coli growth inhibition versus H69 humanized strain – H69 mutant RFP, wild-type GFP, cherry-pick, dose response. shares compounds with rRNA inh HTS. fluorescence, 24 h. activity change, negative = inhibition at 50 µM. 1,900 tested, under 10 active;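 active = Wild-type ribosome reporter drop at least double the humanized mutant ribosome reporter drop, growth loss under a set limit; inconclusive = no clear call, values can overlap the other calls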;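 note: wild-type GFP and H69 mutant RFP strains grown together 50/50 in each well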
AID977628: growth of wild-type and h24-humanized E. coli strains – h24 mutant RFP vs wild-type GFP, cherry-pick, dose response; shares compounds with rRNA inh HTS; E. coli WT GFP strain growth, fluorescence, 24 h; activity change, negative = inhibition at 50 µM; 1,900 tested, under 10 active;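 active = compound lowering the normal-ribosome reporter at least twice as much as the humanized-ribosome reporter, growth loss under a set limit; inconclusive = no clear call, values can overlap the other calls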;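 note: wild-type GFP and h24 humanized RFP strains co-cultured 1 to 1 per well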
* = called active by the depositor; ? = inconclusive; / = no result given; ! = a repeat was not active. Compounds with a hit are over-represented: about 3.4% of the library has one in this group of screens.

SMILES | PAX8 reporter | SIRT5 inh | rRNA inh HTS | EWS-Fli block | LGR2 antag | PGC1a acetyl inh | AID977621 | AID977628
CNC(=O)CSCc1c(Cl)cccc1Cl | / | / | / | / | 14 | -11 | / | /
OC[C@@H]1[C@H](c2ccc(C3=CCCCC3)cc2)[C@@H](CNC2CCCC2)N1CC1CC1 | / | 0 | -20 | -8 | -3 | / | / | /
COc1ccc(CNC(=O)CSCc2c(F)cccc2Cl)cc1 | -9 | -2 | -27* | -2 | -10 | 5 | -2.6 | /
C[C@]12C(=O)N(c3ccc(F)cc3)C(=O)N1[C@@H]1c3ccccc3OC[C@@H]1[C@H]2c1ccccc1 | -5 | / | -25* | 2 | -1 | / | 0.48 | -15
Cc1nc2ncnn2c(N2CCC(C(=O)NC3CCCC3)CC2)c1Cc1ccccc1 | / | 3 | -19* | -15 | 2 | 3 | -10 | -7.5
N#C[C@H]1[C@H](c2ccccc2C2=CCCCC2)[C@@H](CO)N1S(=O)(=O)c1cccc(F)c1 | / | -1 | -30 | 2 | 19 | -25 | / | /
CC(C)Oc1ccc(C(=O)Nc2cccc3cccnc23)cc1 | 11 | -6 | -22* | -15 | -20 | / | -14 | -1.1
Cc1ccc(NC(=O)CSCc2ccc(F)cc2)cc1 | -43 | / | / | / | -18 | / | / | /
NC(=O)c1ccsc1NC(=O)COC(=O)CCOc1ccccc1 | 6 | 0 | -23* | -3 | -7 | 6 | -16 | /
C[C@@H]1CN([C@H](C)CO)C(=O)c2c(c3ccccc3n2C)-c2ccccc2CO[C@@H]1CN(C)C(=O)CCN(C)C | 4 | -4 | -19*! | 3 | 5 | / | / | -3.8
O=C(C[C@@H]1C=C[C@@H](NC(=O)c2ccc(F)cc2)[C@H](CO)O1)NCc1ccncn1 | -4 | 0 | 0 | 6 | -3 | 1 | / | /
Cc1ccccc1CSc1nnc(-c2ccncc2)o1 | -32 | 1 | -19* | -23 | -34 | / | / | ?
CC(=O)Oc1ccc(N(C(C)=O)S(=O)(=O)c2ccc(Cl)cc2)c2ccccc12 | 26 | -2 | -23* | -10 | -20 | 0 | -13 | ?
COc1ccc(C#Cc2ccc3c(c2)O[C@H](CN(C)C(=O)Nc2cccc(OC)c2)[C@H](C)CN([C@H](C)CO)S3(=O)=O)cc1 | / | -3 | 6 | 8 | 12 | 10 | / | /
CCOC(=O)c1c(C)[nH]c(C(=O)OCC(=O)Nc2ccc(Cl)cn2)c1C | -1 | -1 | 4 | -2 | 5 | -4 | / | /
C/C(=N\Nc1nc(C)cc(C)n1)c1ccc(N2CCOCC2)cc1 | -15 | 4 | 6 | 6 | 3 | / | / | /
COc1ccc(C(=O)Nc2sc3c(c2C#N)CCN(C(C)=O)C3)cc1 | 4 | -6 | 1 | 32 | -22 | -7 | / | /
COc1cccc(CC(=O)OC(C)C(=O)NCc2ccc3c(c2)OCO3)c1 (centres undefined) | / | -14 | -31* | -2 | 1 | -3 | ? | ?
C[C@@H]1CN([C@H](C)CO)S(=O)(=O)c2ccc(C#Cc3ccncc3)cc2O[C@H]1CN(C)C(=O)C1CCOCC1 | 48 | 1 | -2 | -2 | 2 | 2 | / | /
CCOc1ccc(NC(=O)CCCN2C(=S)NC(C)(C)CC2C)cc1 (centres undefined) | -25 | / | / | / | 10 | / | / | /
O=C(Nc1cc(S(=O)(=O)N2CCCCC2)ccc1N1CCCCC1)C1CC1 | 20 | -3 | -20* | 11 | 16 | -3 | -6.5 | -5.6
C/C=C/c1ccc2c(c1)[C@@H]1[C@@H](CCN1S(=O)(=O)c1ccccc1OC)[C@H](CO)N2C | / | / | -21* | / | / | / | / | ?
O=C(Nc1ccc2c(c1)OCO2)c1cccc(S(=O)(=O)N2CCCC2)c1 | / | -1 | -14* | -18 | -33 | -15 | ? | /
CC(C)(C)CC(=O)NCCc1csc(-c2ccccc2)n1 | -21 | 0 | -16* | -60 | -33 | 12 | -3.8 | ?
Nc1nc2ccccc2n1CCOc1ccc(F)cc1 | -2 | 0 | -21* | 4 | 4 | -1 | -6.1 | -14
SMILES | PAX8 reporter | SIRT5 inh | rRNA inh HTS | EWS-Fli block | LGR2 antag | PGC1a acetyl inh | AID977621 | AID977628
COc1ccc2c3c([nH]c2c1)[C@H](CO)N(Cc1nccs1)CC31CN(Cc2nccs2)C1 | -21 | -3 | 1 | -4 | 2 | 1 | / | /
C[C@H](CO)N1C[C@H](C)[C@@H](CN(C)C(=O)CCCN(C)C)OCCCC[C@H](C)Oc2ccc(NC(=O)Nc3cccc4ccccc34)cc2C1=O | -1 | 3 | -2 | 0 | -4 | -11 | -7.8 | ?
Cc1cc(NC(=O)CSc2ccc3nnc(-c4ccccc4)n3n2)no1 | / | -4 | 1 | -9 | -24 | 20 | / | /
Cc1ccc(C(=O)Nc2ccc(C)c(S(=O)(=O)Nc3ccccc3Cl)c2)s1 | 31 | 1 | -32* | 1 | 9 | / | -12 | ?
COc1ccc(S(=O)(=O)Nc2ccc3c(c2)CC(=O)N([C@H](C)CO)C[C@@H](C)[C@H](CN(C)Cc2ccc(Cl)c(Cl)c2)O3)cc1 | 2 | -1 | 2 | -16 | 19 | 3 | / | /
O=C(CCNC(=O)c1ccco1)Nc1cccc(Br)c1 | -8 | -2 | -20* | 2 | 3 | 2 | -20 | ?
C[C@H](NC(=O)C[C@H]1C[C@H]2c3cc(NC(=O)C4CCOCC4)ccc3O[C@H]2[C@H](CO)O1)c1ccccc1 | 0 | 0 | 9 | 6 | 6 | 2 | / | /
CSc1ccc(CN(C)C(=O)C(c2ccccc2)c2ccccc2)cc1 | 19 | -4 | -21* | 11 | 7 | -13 | -11 | ?
O=C(C[C@H]1C=C[C@@H](NC(=O)Nc2ccc(C(F)(F)F)cc2)[C@@H](CO)O1)NCc1cccc(F)c1 | 12 | / | -4 | -9 | -11 | -11 | / | /
Cc1noc(C)c1NC(=O)Nc1ccc2c(c1)C(=O)N([C@H](C)CO)C[C@@H](C)[C@H](CN(C)C(=O)Nc1cccc3ccccc13)OCCCC[C@H](C)O2 | 12 | -4 | 0 | 39 | 6 | -10 | / | /
CCCC#Cc1cnc2c(c1)C(=O)N([C@H](C)CO)C[C@H](C)[C@H](CN(C)C(=O)Nc1ccccc1OC)O2 | / | 1 | -1 | -12 | 4 | -5 | / | /
O=C(CSCc1c(Cl)cccc1Cl)NCc1ccccn1 | 5 | -5 | -23* | 10 | 17 | -6 | -5.6 | -2.1
O=C(CCCn1c(=S)[nH]c2ccsc2c1=O)Nc1ccc2c(c1)OCCO2 | -17 | 2 | -21* | 40 | 4 | / | -11 | /
CC(=O)N1[C@@H]2CN(CC3CC3)C[C@H]1C2c1ccc(Br)cc1 (some centres undefined) | / | / | -4 | / | / | / | / | /
O=C(NCc1ccccc1)c1nc(S(=O)(=O)Cc2ccccc2)ncc1Cl | 20 | -1 | -24* | / | 3 | -1 | -24 | -7.2
Cc1ccc2c(c1C)OC(=O)CC2c1ccccc1 (centres undefined) | 8 | -2 | -27* | 2 | -3 | / | / | ?
